# Measurements: ChEMBL document CHEMBL4513146, “CO-ADD screening of Karazin Kharkiv National University (Ukraine) compounds”
# Results with a measured potency or affinity are listed apart.
# Assays:
# Staphylococcus aureus = settings: Concentration 32 ug.mL-1;; ASSAY_TEST Inhibition of Bacterial Growth; detection method Absorption (OD600); MEDIA CAMHB; plate type 384well; NBS; CORNING #3640; time 18 hr
# Escherichia coli = settings: Concentration 32 ug.mL-1;; ASSAY_TEST Inhibition of Bacterial Growth; detection method Absorption (OD600); MEDIA CAMHB; plate type 384well; NBS; CORNING #3640; time 18 hr
Compound,Inhibition (Staphylococcus aureus) [%],Inhibition (Escherichia coli) [%]
COc1ccccc1-n1ccn2c(SCC#N)nnc2c1=O,15.53,0.38
CCc1ccccc1NC(=O)Cn1nc2c(SCc3ccc(Cl)cc3)nccn2c1=O,9.03,-5.25
CCOC(=O)c1ccc(NC(=O)Cn2nc3ccc(-c4ccc(Cl)cc4)nn3c2=O)cc1,7.47,-1.44
O=C(Cn1nc2c(Oc3ccccc3)nccn2c1=O)Nc1ccccc1Cl,6.14,-6.19
CC(C)CCn1c(=O)c2sccc2n2c(=O)n(Cc3c(F)cccc3Cl)nc12,13.63,0.76
Cc1ccc(N(Cc2ccccc2)S(=O)(=O)c2ccc3nncn3c2)cc1F,-5.44,-9.13
O=C(CSc1nnc2c(=O)n(Cc3ccc(F)cc3)ccn12)NCC1CCCO1 (centres undefined),8.21,-3.13
Cc1cc(NC(=O)Cn2c(=O)c3nnc(C(C)C)n3c3ccccc32)ccc1Br,13.77,0
Cc1cc(Br)ccc1NC(=O)Cn1nc2c(Sc3ccccc3)nccn2c1=O,4.58,-5.92
COc1cccc(-n2ccn3c(SCC(=O)NCc4ccc(C)cc4)nnc3c2=O)c1,-1.77,2.15
Cc1nnc2ccc(S(=O)(=O)N(Cc3cccc(F)c3)c3cccc(F)c3)cn12,-4.62,-13.2
O=C(Cn1nc2c3cc(-c4ccc(Cl)cc4)nn3ccn2c1=O)Nc1ccc2c(c1)OCCO2,-0.49,-1.57
